Test results taken from PubChem BioAssay AID1851 (National Center for Advancing Translational Sciences (NCATS), 2009).
The campaign covered roughly 16,000 compounds. About 5,800 (36%) were called active. Roughly 23% stayed inconclusive and do not appear here. This is one part of the list. Values without a mark were called inactive. Calls come from the whole dose curve; as a rule, active = well fitted curve in the direction sought with a large enough effect; inconclusive = small, poorly fitted or top-dose-only effect, or effect the other way; inactive = no such curve, though single readings can be large or run the other way.

molecular target: Cytochrome P450 2C19 (Homo sapiens) (UniProt P33261); experiment: Cytochrome panel assay with activity outcomes; conditions: recombinant CYP, pro-luciferin dealkylation, luminescence, p450-cyp2c19; series mostly up to 57.1 µM
Sequence (P33261 whole entry, looked up): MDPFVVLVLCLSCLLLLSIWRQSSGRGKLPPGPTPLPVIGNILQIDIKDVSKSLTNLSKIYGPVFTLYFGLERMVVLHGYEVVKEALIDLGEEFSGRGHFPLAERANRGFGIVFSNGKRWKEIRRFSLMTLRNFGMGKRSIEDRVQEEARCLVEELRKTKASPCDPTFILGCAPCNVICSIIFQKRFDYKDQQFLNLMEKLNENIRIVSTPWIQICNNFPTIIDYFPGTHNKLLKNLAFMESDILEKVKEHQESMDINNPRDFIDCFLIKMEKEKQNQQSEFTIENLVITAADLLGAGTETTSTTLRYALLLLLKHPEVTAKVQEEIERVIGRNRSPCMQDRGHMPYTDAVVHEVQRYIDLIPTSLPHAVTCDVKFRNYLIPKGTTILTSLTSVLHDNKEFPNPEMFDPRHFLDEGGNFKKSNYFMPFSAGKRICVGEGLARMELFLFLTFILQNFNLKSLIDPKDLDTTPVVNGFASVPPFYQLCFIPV
% is set by controls: 0 for no effect and ±100 for the full control effect.

**Q.** `CCCCC(C=O)NC(=O)C(CC(C)C)NC(=O)OCc1ccccc1` (stereo not drawn) was tested. Which AC50 did it give?
**A.** 10 µM (active)

**Q.** How did the AC50 turn out when `O=C(NOC(=O)c1cc(Br)ccc1Cl)c1cccs1` was run?
**A.** inactive

**Q.** With `NCCNC(=O)c1ccc(Cl)cc1` as the compound, how does the AC50 read?
**A.** inactive

**Q.** `COC(=O)N[C@H](c1ccccc1)[C@@]1(C)C[C@@H]1[C@@H](C)C(=O)Nc1ccc2ccccc2c1` was tested. Which AC50 did it give?
**A.** 3.16 µM (active)

**Q.** How did the AC50 turn out when `CCc1cccc2c3c([nH]c12)[C@@](CC)(CC(=O)O)OCC3` was run?
**A.** inactive

**Q.** For `Cc1ccc(C)c(CN2C(=O)C3CCCN3c3ccc(C#N)cc32)c1` (stereo not drawn), which AC50 is on record?
**A.** 3.16 µM (active)

**Q.** With `Cn1cc(-c2nc3cnc(N4CCNCC4)nc3n(CCc3ccccc3)c2=O)c2ccccc21` as the compound, how does the AC50 read?
**A.** 2 µM (active)

**Q.** For `Cc1ccc(OCCCOc2cccc3cccnc23)cc1C`, which AC50 is on record?
**A.** 1.12 µM (active)

**Q.** Which AC50 does the source give for `O=C(NNc1nc2ccccc2s1)C1CC1` here?
**A.** 15.8 µM (active)

**Q.** With `COC(=O)c1cnn(C(=O)c2cc(OC)ccc2Br)c1N` as the compound, how does the AC50 read?
**A.** 20 µM (active)

**Q.** With `CCc1nnc(NC(=O)CSc2ncnc3c2cnn3-c2ccc(OC)cc2)s1` as the compound, how does the AC50 read?
**A.** inactive

**Q.** `COc1ccc2c(=O)c(-c3ccccc3C)c(C)oc2c1` was tested. Which AC50 did it give?
**A.** 20 µM (active)

**Q.** With `Cc1cccc(C)c1OC[C@H](C)N` as the compound, how does the AC50 read?
**A.** inactive

**Q.** Which AC50 does the source give for `CCOC(=O)CSc1cc(=O)n(C)c2cc(Cl)ccc12` here?
**A.** 4.47 µM (active)

**Q.** Which activity, negative = inhibition does the source give for `COC(=O)[C@@H]1CC[C@H](C)[C@@H](c2ccc(C)cc2)N1C(=O)c1ccc(/C=N\O[C@@H](C)CN2CCCCc3nc(C)c(C)cc32)cc1` here?
**A.** -15.5% [at 11.4 µM]

**Q.** For `O=c1c(-c2cccs2)nc2cnc(Nc3ccccc3)nc2n1C[C@H]1CCCO1`, which AC50 is on record?
**A.** inactive

**Q.** `CC1=CC(=O)N(c2cccc(C(F)(F)F)c2)C1c1ccc(Cl)cc1` (stereo not drawn) was tested. Which AC50 did it give?
**A.** 2.24 µM (active)

**Q.** With `COc1ccc(N2C(=O)CSC2c2cccc(F)c2)c(OC)c1` (stereo not drawn) as the compound, how does the AC50 read?
**A.** 11.2 µM (active)

**Q.** `N#Cc1cccc(-c2cncnc2NCc2ccccc2)c1` was tested. Which AC50 did it give?
**A.** 7.94 µM (active)

**Q.** `C[C@H](N)CCCC(C)(C)O` was tested. Which activity, negative = inhibition did it give?
**A.** 19.9% [at 25.6 µM]

**Q.** How did the AC50 turn out when `COC(=O)c1ccccc1NC(=O)CSc1nnc(C(CO)NC(=O)c2ccccc2Cl)n1C` (stereo not drawn) was run?
**A.** inactive

**Q.** `CCCCOc1ccc(CC(=O)NO)cc1` was tested. Which AC50 did it give?
**A.** inactive

**Q.** How did the AC50 turn out when `O=C(Cc1ccc2c(c1)CCCC2)Nc1ccccc1Br` was run?
**A.** 3.55 µM (active)

**Q.** `COCCNC(=O)CCn1nc(-c2ccc(Cl)cc2)ccc1=O` was tested. Which AC50 did it give?
**A.** inactive

**Q.** For `COc1ccc(C(=O)N2CCC[C@@]3(CCN(C(=O)NC(C)C)C3)C2)cc1`, which AC50 is on record?
**A.** inactive

**Q.** With `O=C(CSCc1cccc(Br)c1)N/N=C/c1ccc2c(c1)OCO2` as the compound, how does the AC50 read?
**A.** 11.2 µM (active)

**Q.** Which AC50 does the source give for `CC(C)(C)c1ccc(C(=O)c2c[nH]c(C(=O)NCCCn3ccnc3)c2)cc1` here?
**A.** 0.1 µM (active)

**Q.** How did the AC50 turn out when `CN[C@H]1[C@@H](O[C@@H]2[C@H](O[C@@H]3[C@@H](O)[C@@H](O)[C@@H](N=C(N)N)[C@@H](O)[C@@H]3N=C(N)N)O[C@H](C)[C@@]2(O)C=O)O[C@@H](CO)[C@@H](O)[C@H]1O` was run?
**A.** inactive
